Laboratory results taken from PMC7862700, “An all-to-all approach to the identification of sequence-specific readers for epigenetic DNA modifications on cytosine”.

Tests used:
Experiment in all cases: DAPPL (digital affinity profiling via proximity ligation, sequencing); 10 mM Tris-HCl pH 7.5, 50 mM NaCl, 1 mM DTT, 4% glycerol, room temperature, 30 min; GST-TFs on glutathione beads, 16-mer random dsDNA library, 0.1% formaldehyde crosslink after washing; high values mean tight binding
FEV = target: T1, FEV (Homo sapiens, UniProt Q99581 1-238); details: protein: recombinant; tags: N-terminal GST; dsDNA, one strand shown
T1 sequence: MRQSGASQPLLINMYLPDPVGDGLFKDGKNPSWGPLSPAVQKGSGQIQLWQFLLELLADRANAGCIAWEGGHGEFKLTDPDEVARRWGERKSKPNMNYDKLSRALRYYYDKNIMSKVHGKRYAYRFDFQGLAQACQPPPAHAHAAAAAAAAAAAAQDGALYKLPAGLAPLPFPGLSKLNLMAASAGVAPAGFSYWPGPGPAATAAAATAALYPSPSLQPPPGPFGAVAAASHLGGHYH
Method in brief: (§1)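 Binding signal is each hexamer's read frequency for a factor divided by its frequency in the tag-only sample. The factors were GST-fused human transcription factors from yeast, captured on glutathione beads, DNA-barcoded and pooled with that sample. Pools were incubated with 200 nmole of a random double-stranded 16-mer DNA library in Tris/NaCl/DTT/glycerol buffer at room temperature for 30 min, then washed, crosslinked with 0.1% formaldehyde, proximity-ligated with BsaI/T4 ligase (1 h, 37 °C), PCR-amplified and sequenced on an Illumina NextSeq500.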

ETV5 = ETV5 (Homo sapiens, UniProt P41161 1-510); details: protein: recombinant; tags: N-terminal GST; dsDNA, one strand shown
ETV5, sequence (P41161 whole entry): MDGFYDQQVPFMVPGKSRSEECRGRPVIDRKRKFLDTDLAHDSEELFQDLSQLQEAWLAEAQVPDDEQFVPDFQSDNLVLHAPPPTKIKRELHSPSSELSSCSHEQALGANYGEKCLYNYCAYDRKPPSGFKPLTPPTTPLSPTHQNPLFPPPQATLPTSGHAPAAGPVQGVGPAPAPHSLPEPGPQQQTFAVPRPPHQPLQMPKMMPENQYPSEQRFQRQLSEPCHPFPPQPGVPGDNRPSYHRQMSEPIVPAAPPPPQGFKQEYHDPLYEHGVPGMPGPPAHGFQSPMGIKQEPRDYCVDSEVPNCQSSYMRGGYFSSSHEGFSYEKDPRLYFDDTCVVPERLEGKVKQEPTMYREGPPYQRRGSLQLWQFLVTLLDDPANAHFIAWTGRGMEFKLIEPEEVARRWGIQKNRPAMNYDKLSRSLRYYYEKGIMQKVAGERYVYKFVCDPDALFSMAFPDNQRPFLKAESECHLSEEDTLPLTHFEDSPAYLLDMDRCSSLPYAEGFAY
Method in brief: as §1

HSF1 = HSF1 (Homo sapiens, UniProt Q00613 1-529); details: protein: recombinant; tags: N-terminal GST; chain copies: 3; dsDNA, one strand shown
HSF1, sequence (Q00613 whole entry): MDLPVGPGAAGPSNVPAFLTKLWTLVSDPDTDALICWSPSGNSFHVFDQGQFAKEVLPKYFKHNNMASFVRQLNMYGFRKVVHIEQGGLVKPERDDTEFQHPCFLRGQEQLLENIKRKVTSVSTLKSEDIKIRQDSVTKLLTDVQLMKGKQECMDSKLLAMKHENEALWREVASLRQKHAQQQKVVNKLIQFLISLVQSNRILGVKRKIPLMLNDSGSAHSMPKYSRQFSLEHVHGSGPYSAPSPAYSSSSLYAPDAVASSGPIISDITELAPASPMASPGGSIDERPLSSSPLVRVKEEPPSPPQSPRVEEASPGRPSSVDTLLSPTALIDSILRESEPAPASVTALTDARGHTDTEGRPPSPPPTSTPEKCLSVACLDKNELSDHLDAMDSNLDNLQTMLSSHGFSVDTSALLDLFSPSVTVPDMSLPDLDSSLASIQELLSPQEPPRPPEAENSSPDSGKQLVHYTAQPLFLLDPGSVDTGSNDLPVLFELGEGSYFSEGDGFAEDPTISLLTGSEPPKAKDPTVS
Method in brief: as §1

SPIC = target: T2, SPIC (Homo sapiens, UniProt Q8N5J4 1-248); details: protein: recombinant; tags: N-terminal GST; dsDNA, one strand shown
T2 sequence: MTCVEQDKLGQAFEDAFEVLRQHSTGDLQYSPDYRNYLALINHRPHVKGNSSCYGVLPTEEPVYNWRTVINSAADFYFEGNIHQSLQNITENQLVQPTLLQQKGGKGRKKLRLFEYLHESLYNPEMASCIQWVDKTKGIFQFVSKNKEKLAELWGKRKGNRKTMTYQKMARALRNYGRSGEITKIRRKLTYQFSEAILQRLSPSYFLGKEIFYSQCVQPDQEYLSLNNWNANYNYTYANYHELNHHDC
Method in brief: as §1

ELF4 = ELF4 (Homo sapiens, UniProt Q99607 1-663); details: protein: recombinant; tags: N-terminal GST; dsDNA, one strand shown
ELF4, sequence (Q99607 whole entry): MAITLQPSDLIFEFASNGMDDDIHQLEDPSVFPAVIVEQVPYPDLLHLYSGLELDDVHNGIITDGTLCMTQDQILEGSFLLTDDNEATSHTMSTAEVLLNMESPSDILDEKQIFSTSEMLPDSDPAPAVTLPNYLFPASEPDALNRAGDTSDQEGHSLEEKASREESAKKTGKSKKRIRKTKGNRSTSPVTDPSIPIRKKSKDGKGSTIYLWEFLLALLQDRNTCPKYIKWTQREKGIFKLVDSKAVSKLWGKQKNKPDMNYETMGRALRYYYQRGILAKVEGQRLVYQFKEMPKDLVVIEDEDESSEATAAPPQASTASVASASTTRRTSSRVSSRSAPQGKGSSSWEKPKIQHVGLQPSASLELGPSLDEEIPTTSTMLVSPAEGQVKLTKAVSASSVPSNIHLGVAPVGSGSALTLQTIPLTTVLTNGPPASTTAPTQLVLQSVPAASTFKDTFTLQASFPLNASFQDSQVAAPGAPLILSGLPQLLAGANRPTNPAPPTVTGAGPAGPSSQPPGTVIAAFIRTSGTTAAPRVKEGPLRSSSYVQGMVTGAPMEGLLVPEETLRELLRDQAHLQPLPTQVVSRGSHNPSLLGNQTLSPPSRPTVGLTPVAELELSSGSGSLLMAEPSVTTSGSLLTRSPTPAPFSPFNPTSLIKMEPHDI
Method in brief: as §1

ELK4 = target: T3, ELK4 (Homo sapiens, UniProt P28324-2 1-405); details: protein: recombinant; tags: N-terminal GST; dsDNA, one strand shown
T3 sequence: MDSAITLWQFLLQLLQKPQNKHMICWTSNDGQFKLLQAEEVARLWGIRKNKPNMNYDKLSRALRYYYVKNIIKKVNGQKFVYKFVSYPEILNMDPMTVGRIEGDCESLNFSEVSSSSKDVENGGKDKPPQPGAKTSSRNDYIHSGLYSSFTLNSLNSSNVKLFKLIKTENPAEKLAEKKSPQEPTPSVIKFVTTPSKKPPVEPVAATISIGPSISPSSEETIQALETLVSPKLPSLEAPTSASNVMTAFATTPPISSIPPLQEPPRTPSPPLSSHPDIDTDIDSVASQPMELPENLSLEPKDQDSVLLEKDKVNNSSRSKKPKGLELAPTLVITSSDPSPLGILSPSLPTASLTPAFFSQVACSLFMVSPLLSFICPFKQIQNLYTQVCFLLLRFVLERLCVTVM
Method in brief: as §1

ETV2 = target: T4, ETV2 (Homo sapiens, UniProt O00321 1-342); details: protein: recombinant; tags: N-terminal GST; dsDNA, one strand shown
T4 sequence: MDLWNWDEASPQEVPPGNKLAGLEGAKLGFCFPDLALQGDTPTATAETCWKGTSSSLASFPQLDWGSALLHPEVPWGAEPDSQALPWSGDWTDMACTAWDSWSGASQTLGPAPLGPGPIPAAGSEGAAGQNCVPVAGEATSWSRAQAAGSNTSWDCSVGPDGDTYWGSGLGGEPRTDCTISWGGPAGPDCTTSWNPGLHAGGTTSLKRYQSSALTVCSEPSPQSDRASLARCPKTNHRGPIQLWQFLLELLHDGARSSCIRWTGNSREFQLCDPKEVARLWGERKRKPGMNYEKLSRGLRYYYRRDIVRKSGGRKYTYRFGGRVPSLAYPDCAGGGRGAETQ
Method in brief: as §1

ELF3 = target: T5, ELF3 (Homo sapiens, UniProt P78545 1-371); details: protein: recombinant; tags: N-terminal GST; dsDNA, one strand shown
T5 sequence: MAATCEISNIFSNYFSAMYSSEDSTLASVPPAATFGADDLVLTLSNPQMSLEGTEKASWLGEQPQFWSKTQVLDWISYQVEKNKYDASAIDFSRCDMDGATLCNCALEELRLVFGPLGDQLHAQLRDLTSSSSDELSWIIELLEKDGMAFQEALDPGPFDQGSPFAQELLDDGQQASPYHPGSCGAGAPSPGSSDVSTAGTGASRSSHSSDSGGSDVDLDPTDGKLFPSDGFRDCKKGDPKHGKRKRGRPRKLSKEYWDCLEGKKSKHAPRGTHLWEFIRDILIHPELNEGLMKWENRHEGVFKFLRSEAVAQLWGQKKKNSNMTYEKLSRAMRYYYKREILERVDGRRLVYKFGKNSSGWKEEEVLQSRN
Method in brief: as §1

CRX = CRX (Homo sapiens, UniProt O43186 1-299); details: protein: recombinant; tags: N-terminal GST; dsDNA, one strand shown
CRX, sequence (O43186 whole entry): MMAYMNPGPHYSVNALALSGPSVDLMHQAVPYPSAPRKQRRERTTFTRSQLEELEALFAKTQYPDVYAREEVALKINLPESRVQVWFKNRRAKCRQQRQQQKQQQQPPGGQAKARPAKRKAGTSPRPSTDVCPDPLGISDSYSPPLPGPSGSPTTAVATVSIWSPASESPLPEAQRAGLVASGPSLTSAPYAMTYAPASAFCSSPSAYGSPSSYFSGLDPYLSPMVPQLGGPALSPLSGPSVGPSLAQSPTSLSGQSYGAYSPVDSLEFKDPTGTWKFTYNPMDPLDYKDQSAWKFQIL
Method in brief: as §1

ETV1 = ETV1 (Homo sapiens, UniProt P50549 1-477); details: protein: recombinant; tags: N-terminal GST; dsDNA, one strand shown
ETV1, sequence (P50549 whole entry): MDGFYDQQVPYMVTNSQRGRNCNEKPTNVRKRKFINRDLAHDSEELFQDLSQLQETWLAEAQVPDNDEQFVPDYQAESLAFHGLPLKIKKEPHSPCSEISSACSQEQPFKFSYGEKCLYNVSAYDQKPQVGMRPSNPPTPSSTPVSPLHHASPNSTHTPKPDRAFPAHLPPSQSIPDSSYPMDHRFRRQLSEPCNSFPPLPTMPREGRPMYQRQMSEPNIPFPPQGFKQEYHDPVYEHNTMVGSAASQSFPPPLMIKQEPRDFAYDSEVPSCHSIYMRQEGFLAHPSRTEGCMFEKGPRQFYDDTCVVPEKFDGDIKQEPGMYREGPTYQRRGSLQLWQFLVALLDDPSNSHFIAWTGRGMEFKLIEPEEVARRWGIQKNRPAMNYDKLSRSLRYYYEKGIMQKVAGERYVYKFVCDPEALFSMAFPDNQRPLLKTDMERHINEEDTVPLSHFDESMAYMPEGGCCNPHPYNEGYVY
Method in brief: as §1

ERF = target: T6, ERF (Homo sapiens, UniProt P50548 1-548); details: protein: recombinant; tags: N-terminal GST; dsDNA, one strand shown
T6 sequence: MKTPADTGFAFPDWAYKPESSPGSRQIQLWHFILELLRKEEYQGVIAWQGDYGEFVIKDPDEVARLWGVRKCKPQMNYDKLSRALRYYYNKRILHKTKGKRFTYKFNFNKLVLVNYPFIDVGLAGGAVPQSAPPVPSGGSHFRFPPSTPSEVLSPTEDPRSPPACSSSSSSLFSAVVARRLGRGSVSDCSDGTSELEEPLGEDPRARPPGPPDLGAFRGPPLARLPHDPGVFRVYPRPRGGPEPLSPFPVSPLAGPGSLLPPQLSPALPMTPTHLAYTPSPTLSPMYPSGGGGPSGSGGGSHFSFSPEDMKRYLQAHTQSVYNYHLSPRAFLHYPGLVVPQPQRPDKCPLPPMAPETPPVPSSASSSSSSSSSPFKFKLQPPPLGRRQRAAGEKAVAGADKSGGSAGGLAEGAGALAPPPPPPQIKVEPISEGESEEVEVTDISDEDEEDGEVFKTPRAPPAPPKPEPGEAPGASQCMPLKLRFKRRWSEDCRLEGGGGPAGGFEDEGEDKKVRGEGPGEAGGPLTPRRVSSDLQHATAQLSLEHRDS
Method in brief: as §1

ETV3L = target: T7, ETV3L (Homo sapiens, UniProt Q6ZN32 1-361); details: protein: recombinant; tags: N-terminal GST; dsDNA, one strand shown
T7 sequence: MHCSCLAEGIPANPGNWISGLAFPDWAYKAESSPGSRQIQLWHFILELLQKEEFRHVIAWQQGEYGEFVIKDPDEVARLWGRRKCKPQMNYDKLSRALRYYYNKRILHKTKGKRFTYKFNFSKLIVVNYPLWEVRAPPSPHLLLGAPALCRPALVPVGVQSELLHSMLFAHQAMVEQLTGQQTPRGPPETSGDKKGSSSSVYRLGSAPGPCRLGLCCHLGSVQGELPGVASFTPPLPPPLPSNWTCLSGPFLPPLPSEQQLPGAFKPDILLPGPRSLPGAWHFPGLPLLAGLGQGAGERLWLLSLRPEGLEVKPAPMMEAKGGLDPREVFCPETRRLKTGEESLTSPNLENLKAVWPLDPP
Method in brief: as §1

ETS2 = target: T8, ETS2 (Homo sapiens, UniProt P15036 1-469); details: protein: recombinant; tags: N-terminal GST; dsDNA, one strand shown
T8 sequence: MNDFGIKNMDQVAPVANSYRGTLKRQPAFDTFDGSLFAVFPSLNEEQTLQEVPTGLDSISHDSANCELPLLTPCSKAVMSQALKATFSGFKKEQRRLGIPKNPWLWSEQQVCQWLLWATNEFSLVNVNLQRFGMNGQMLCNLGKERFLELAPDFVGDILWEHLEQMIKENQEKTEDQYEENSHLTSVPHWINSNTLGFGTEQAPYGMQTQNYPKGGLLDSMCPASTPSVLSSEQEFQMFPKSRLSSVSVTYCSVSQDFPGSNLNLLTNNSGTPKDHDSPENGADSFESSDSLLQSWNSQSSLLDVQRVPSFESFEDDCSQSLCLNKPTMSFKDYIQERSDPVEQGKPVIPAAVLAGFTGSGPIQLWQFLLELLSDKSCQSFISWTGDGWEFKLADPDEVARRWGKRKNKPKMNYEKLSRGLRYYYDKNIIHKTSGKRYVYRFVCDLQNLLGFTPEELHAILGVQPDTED
Method in brief: as §1

SPDEF = target: T9, SPDEF (Homo sapiens, UniProt O95238 1-335); details: protein: recombinant; tags: N-terminal GST; dsDNA, one strand shown
T9 sequence: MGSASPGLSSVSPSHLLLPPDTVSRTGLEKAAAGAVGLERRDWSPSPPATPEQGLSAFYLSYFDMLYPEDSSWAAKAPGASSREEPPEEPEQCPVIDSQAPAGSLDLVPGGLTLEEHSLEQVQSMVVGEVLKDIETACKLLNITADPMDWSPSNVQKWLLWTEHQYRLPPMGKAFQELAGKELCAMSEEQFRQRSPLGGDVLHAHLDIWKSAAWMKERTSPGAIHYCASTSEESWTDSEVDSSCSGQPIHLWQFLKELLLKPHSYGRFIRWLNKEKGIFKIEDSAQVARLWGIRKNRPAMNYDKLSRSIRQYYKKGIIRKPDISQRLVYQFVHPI
Method in brief: as §1

ETV7 = target: T10, ETV7 (Homo sapiens, UniProt Q9Y603 1-341); details: protein: recombinant; tags: N-terminal GST; dsDNA, one strand shown
T10 sequence: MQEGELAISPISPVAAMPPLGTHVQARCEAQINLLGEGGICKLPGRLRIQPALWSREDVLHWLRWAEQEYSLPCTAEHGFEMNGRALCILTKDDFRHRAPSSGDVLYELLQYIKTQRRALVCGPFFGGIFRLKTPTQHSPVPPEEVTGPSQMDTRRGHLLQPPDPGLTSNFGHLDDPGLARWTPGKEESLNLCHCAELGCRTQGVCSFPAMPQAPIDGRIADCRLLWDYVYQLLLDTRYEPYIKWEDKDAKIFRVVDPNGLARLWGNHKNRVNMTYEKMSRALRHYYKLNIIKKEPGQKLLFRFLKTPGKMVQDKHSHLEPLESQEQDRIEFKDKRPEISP
Method in brief: as §1

ELF5 = target: T11, ELF5 (Homo sapiens, UniProt Q9UKW6-2 1-255); details: protein: recombinant; tags: N-terminal GST; dsDNA, one strand shown
T11 sequence: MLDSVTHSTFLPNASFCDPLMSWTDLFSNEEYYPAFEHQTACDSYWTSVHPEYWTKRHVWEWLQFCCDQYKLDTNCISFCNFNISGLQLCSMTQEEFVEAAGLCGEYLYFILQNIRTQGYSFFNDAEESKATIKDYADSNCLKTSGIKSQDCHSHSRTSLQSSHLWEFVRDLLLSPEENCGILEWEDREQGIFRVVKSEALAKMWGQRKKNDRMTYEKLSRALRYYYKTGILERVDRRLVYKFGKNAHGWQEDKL
Method in brief: as §1

ETV3 = target: T12, ETV3 (Homo sapiens, UniProt P41162-2 1-143); details: protein: recombinant; tags: N-terminal GST; dsDNA, one strand shown
T12 sequence: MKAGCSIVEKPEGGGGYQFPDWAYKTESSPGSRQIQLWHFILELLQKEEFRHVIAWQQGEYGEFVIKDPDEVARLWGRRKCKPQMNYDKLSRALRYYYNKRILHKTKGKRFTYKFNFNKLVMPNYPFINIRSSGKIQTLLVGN
Method in brief: as §1

ETV6 = ETV6 (Homo sapiens, UniProt P41212 1-452); details: protein: recombinant; tags: N-terminal GST; dsDNA, one strand shown
ETV6, sequence (P41212 whole entry): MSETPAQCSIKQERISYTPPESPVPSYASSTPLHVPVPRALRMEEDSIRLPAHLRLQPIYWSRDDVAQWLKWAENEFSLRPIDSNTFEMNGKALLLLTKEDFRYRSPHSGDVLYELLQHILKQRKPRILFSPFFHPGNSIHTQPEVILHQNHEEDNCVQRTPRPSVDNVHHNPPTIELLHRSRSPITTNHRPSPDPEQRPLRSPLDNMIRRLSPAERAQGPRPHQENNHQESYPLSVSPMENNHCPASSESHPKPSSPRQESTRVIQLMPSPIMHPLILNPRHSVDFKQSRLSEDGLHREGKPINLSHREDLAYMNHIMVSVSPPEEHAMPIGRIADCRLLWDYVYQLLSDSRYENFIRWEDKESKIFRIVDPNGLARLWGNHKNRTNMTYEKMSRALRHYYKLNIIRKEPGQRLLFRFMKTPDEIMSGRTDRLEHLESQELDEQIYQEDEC
Method in brief: as §1

## CTTCGA
FEV
  binding signal: 1.35 fold enrichment (6-mer frequency, TF over GST control)
ETV5
  binding signal: 1.4 fold enrichment (6-mer frequency, TF over GST control)
HSF1
  binding signal: 2.52 fold enrichment (6-mer frequency, TF over GST control)
SPIC
  binding signal: 1.42 fold enrichment (6-mer frequency, TF over GST control)
ELF4
  binding signal: 1.4 fold enrichment (6-mer frequency, TF over GST control)
ELK4
  binding signal: 1.3 fold enrichment (6-mer frequency, TF over GST control)
ETV2
  binding signal: 1.38 fold enrichment (6-mer frequency, TF over GST control)
ELF3
  binding signal: 1.42 fold enrichment (6-mer frequency, TF over GST control)
CRX
  binding signal: 1.49 fold enrichment (6-mer frequency, TF over GST control)
ETV1
  binding signal: 1.35 fold enrichment (6-mer frequency, TF over GST control)
ERF
  binding signal: 1.41 fold enrichment (6-mer frequency, TF over GST control)
ETV3L
  binding signal: 1.37 fold enrichment (6-mer frequency, TF over GST control)
ETS2
  binding signal: 1.36 fold enrichment (6-mer frequency, TF over GST control)
SPDEF
  binding signal: 1.3 fold enrichment (6-mer frequency, TF over GST control)
ETV7
  binding signal: 1.44 fold enrichment (6-mer frequency, TF over GST control)
ELF5
  binding signal: 1.27 fold enrichment (6-mer frequency, TF over GST control)
ETV3
  binding signal: 1.16 fold enrichment (6-mer frequency, TF over GST control)
ETV6
  binding signal: 1.43 fold enrichment (6-mer frequency, TF over GST control)
